Compounds with a hit are over-represented: about 22% of the library has one in this group of screens.
CHX counter: affects cycloheximide protein synthesis inhibition readout, counter-screen | cell reporter, cycloheximide protein synthesis inhibition counterscreen | max response, % | 12% of 300,000 active | AID 2314; in the data active means max response mostly above about 13%, no sharp cut-off; inactive means mostly below about 14%; further: read at 38.3 µM for the half of the compounds with a filed dose
Shiga inhibitor: Shiga toxin inhibition | AID 2315 | Vero cells, Shiga toxin protein synthesis inhibition reporter | inhibition, % at 38.7 µM | 9.2% of 290,000 active; in the data active means inhibition mostly above about 28%, no sharp cut-off; inactive means mostly below about 43%
Pf growth 48h: P. falciparum growth inhibition at 48 hours (one generation); Potency, µM (doses to about 28.7 µM), most hits filed as inhibitors; 5.9% of 310,000 active; AID 504832; P. falciparum luciferase growth in erythrocytes, 48 h
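Parasite viability was followed by luminescence of a genomically integrated firefly luciferase. Cultures held 0.1% parasitemia at 2% hematocrit (final), incubated under 5% CO2 at 37 C.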
Pf growth 96h: inhibits malaria parasite growth, 96 h. P. falciparum luciferase reporter growth, 96 h. Potency, µM (highest dose often 28.7 µM), usual class: inhibitors. 6.9% of 320,000 active. AID 504834
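P. falciparum expressing integrated firefly luciferase, in erythrocytes at 2% hematocrit, 0.05% parasitemia, incubated with compounds 96 h at 37 C, 5% CO2. Growth inhibition read as loss of luminescence; two-generation exposure targets delayed-death apicoplast inhibitors.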
LmPK inhibitor: LmPK (Leishmania mexicana) enzyme inhibition | purified LmPK, Kinase-Glo ATP luminescence, 1 h | Q27686 | Potency, µM (highest dose often 57.5 µM), most hits filed as inhibitors | 0.37% of 290,000 active | AID 1721
Target sequence (Q27686 whole entry, looked up): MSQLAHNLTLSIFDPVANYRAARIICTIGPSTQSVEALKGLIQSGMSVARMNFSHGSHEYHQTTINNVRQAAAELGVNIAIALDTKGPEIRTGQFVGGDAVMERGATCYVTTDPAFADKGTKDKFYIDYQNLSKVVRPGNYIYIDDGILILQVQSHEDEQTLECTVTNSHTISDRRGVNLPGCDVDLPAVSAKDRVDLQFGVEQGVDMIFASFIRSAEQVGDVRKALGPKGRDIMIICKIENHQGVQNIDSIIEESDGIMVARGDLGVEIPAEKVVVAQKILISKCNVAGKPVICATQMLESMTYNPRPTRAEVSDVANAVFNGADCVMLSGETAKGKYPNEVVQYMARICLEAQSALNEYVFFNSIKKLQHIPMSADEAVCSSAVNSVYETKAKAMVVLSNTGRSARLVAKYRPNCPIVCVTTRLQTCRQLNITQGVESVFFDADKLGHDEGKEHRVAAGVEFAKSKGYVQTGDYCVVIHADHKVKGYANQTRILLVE
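Kinase-Glo luminescence read after 1 h RT reaction of 0.1 nM LmPK with 0.5 mM PEP and 0.1 mM ADP. Activity scaled between uninhibited and enzyme-free controls.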
Each line names hits and unclear results; the compound was inactive in the other large screens. Unless noted, the call rests on the fitted dose curve; in most records, active means well fitted inhibition curve with a large enough effect; inconclusive means small, poorly fitted or top-dose-only effect, or another doubt; inactive means no such curve, though single readings can be large or run the other way.

FC(F)(F)c1ccccc1NC(=S)Nn1cnnc1	none
COc1ccc(-c2cn3cccc(C)c3n2)cc1F	CHX counter 57, Shiga inhibitor 113, Pf growth 96h inconclusive, LmPK inhibitor inconclusive
COc1ccc(-c2[nH]ncc2CN2CCC(C(=O)N3CCOCC3)CC2)c(F)c1	Pf growth 96h inconclusive
COc1cc(OC)c(C(=O)OC(C)C(=O)Nc2cccc(C(F)(F)F)c2)cc1OC (configuration not stated)	Pf growth 48h inconclusive, Pf growth 96h 9.3µM
COc1ccc(-c2nsc3c(N4CCCCC4)ncnc23)cc1	CHX counter 58, Shiga inhibitor 100, Pf growth 96h inconclusive
Clc1ccc(CN2CCN(/N=C/c3ccco3)CC2)cc1	CHX counter 19.3, Pf growth 48h inconclusive
O=C(CN1CCCCCC1)N/N=C/c1cccc(Cl)c1Cl	CHX counter 24, Shiga inhibitor 105
CC1(C(=O)N2CCC(CO)(Cc3cccc(C(F)(F)F)c3)CC2)CC1	Pf growth 96h 17µM
O=C(NCc1cccnc1)c1cccc(Cl)c1	Pf growth 96h inconclusive
NC(=O)c1ccc(N=Nc2c(O)[nH]c(=O)[nH]c2=O)cc1	none
Cc1ccc(OC(C)C(=O)N2CC(=O)Nc3ccccc32)c(C)c1 (configuration not stated)	Pf growth 96h inconclusive
O=C(Nc1ccccc1)C1C2/C=C\CCCCC21 (configuration not stated)	CHX counter 19, Shiga inhibitor 43
Cc1cc(C)c2c(N)c(C(=O)c3ccc(Cl)cc3)sc2n1	Pf growth 48h inconclusive
Cc1ccc(C)c(C2=NNC(=NCc3ccccc3)SC2)c1	Shiga inhibitor 32, Pf growth 48h inconclusive, Pf growth 96h inconclusive
O=C(c1ccc([N+](=O)[O-])cc1)N1CCN(Cc2ccccc2[N+](=O)[O-])CC1	Pf growth 96h inconclusive
O=[N+]([O-])c1cccc(/C=N/Nc2nnc(-c3ccccc3)c(-c3ccccc3)n2)c1	none
Cc1ccc(NC(=O)C2CCCN(S(=O)(=O)c3c(C)noc3C)C2)c(Br)c1 (configuration not stated)	Pf growth 96h 5.86µM
CCOC(=O)c1sc2nc(N3CCCC3)c3c(c2c1N)CC(C)(C)OC3	none (no result: Pf growth 48h, Pf growth 96h)
CCc1cc2c(=O)c(-c3cnn(-c4ccccc4)c3)coc2c(CN2CCOCC2)c1O	Pf growth 48h inconclusive, Pf growth 96h inconclusive
Cn1c(CN2CCCCC2)nc2cc(NC(=O)c3ccc(F)cc3)ccc21	CHX counter 34, Pf growth 96h inconclusive
NS(=O)(=O)c1ccc(NC(=O)CSc2nnc(-c3ccc(O)cc3)o2)cc1	none
CCc1ccc(-c2nc(NC(=S)NC(=O)c3cccs3)sc2C)cc1	none (no result: Pf growth 48h)
CC(=O)N(C)c1ccc(NC(=O)c2ccc([N+](=O)[O-])cc2Cl)cc1	Shiga inhibitor 66.3
COc1ccc(C(=O)Nc2ccccc2C(=O)Nc2ccccn2)cc1	CHX counter 26 (no result: Shiga inhibitor)
CC1CN(C(=O)CCC(=O)NCc2ccccc2Cl)c2ccccc2S1 (configuration not stated)	Pf growth 96h 8.3µM
CC(NC(=O)c1ccc(Cl)c(S(=O)(=O)N2CCCCCC2)c1)c1cccnc1 (configuration not stated)	Pf growth 48h 12µM, Pf growth 96h inconclusive (no result: CHX counter, Shiga inhibitor, LmPK inhibitor)
COc1ccc(-n2nc3c(c2NC(=O)c2ccc4c(c2)OCO4)CS(=O)(=O)C3)cc1	Pf growth 48h inconclusive
O=C(NNC1=Nc2ccccc2SC1)c1ccc(F)cc1	Pf growth 48h 10.4µM, Pf growth 96h inconclusive
COc1ccc(N=C2S/C(=C\c3cc(C)n(C)c3C)C(=O)N2C)cc1	Pf growth 48h inconclusive, Pf growth 96h 9.3µM
Nc1ccc2nc(C3CCCCC3)[nH]c2c1	CHX counter 13
CN1CCN(C(=O)c2ccc3c(c2)N(Cc2ccccc2)CCS3)CC1	none
COc1ccc(N2C(=O)c3ccccc3C2=O)cc1	CHX counter 18.9, Shiga inhibitor 54.8, Pf growth 96h inconclusive
COc1ccc(-n2ccc(=O)c3c2CCCC3=O)cc1	none
CCc1ccc(C(=O)C(C)OC(=O)c2nn(C)c(=O)c3ccccc23)cc1 (configuration not stated)	none (no result: CHX counter, Shiga inhibitor, LmPK inhibitor)
Cc1ccc(N=C2SC(C(=O)O)CC(=O)N2C)cc1C (configuration not stated)	Pf growth 96h 12µM
Cc1ccc(NC(=O)C2CCN(S(=O)(=O)c3ccc4c(c3)NC(=O)C(C)S4)CC2)cc1Cl (configuration not stated)	Pf growth 48h 13µM, Pf growth 96h inconclusive
C/C(=N\NC(=O)C1CCCN(S(=O)(=O)c2ccccc2)C1)c1ccncc1 (configuration not stated)	Pf growth 96h inconclusive
Fc1ccccc1N1CC(c2ccccc2)C(c2cccs2)=N1 (configuration not stated)	Pf growth 96h 12µM (no result: Pf growth 48h)
c1ccc(COc2ccc(OCCOCCn3cncn3)cc2)cc1	CHX counter 56.9, Shiga inhibitor 79.5 (no result: Pf growth 96h)

Screening data (PubChem)
